Measurements: PubChem BioAssay (NCI)
About 83,000 compounds went through this panel and 20% of them were active in at least one assay; those are over-represented in the sample as a whole.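 Negative percent growth values reflect cell death: -40 means 40% of the cells present at the start died, and -100 means all died.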 Active and inactive are the calls of the source. How the source made its calls: active means growth percent below 10; inactive means the rest.

The compounds below were run on MDA-MB-468 breast (assay: NCI-60 one-dose screen, 48 h (100 = growth as untreated, 0 = no growth, -100 = all killed)). Details: 10 µM unless noted.

SMILES	growth
COc1ccc(NC(=O)c2ccoc2COc2ccccc2)cc1	116% (inactive)
Nc1nc(Nc2ccccc2)c(C=Nc2ccccc2)c(=O)[nH]1	99.6% (inactive)
O=C1CC(c2ccc3c(c2)OCO3)c2ncn(-c3ccc(Cl)cc3)c2N1 (stereo not given)	13% (inactive)
C=C(C)[C@@H]1CC[C@]2(C(N)=O)CC[C@]3(C)[C@H](CC[C@@H]4[C@@]5(C)C/C(=C/c6cccnc6)C(=O)C(C)(C)[C@@H]5CC[C@]43C)[C@@H]12	14.5% [100 µM] (inactive)
O=[N+]([O-])c1ccccc1C(O)Cc1ccc2ccccc2n1 (stereo not given)	79.7% (inactive)
O=C1Nc2ccc(Br)cc2C12Oc1ccccc1C1CC(c3ccc(F)cc3)=NN12 (stereo not given)	82.1% (inactive)
CCCCCCCCCCN1CC2CCCCC2C1 (stereo not given)	54.7% (inactive)
CC(=O)NCc1cc(C)c(C)cc1C	93.4% (inactive)
COc1cc(OC)c(C(=O)/C=C/c2cccc(C(F)(F)F)c2)c(OC)c1	-9.39% (active)
NC(N)=N/N=C/c1ccc(-c2ccc(-c3ccc(Cl)cn3)s2)cc1	94.4% (inactive)
CS(=O)(=O)c1ccc(-c2nc3ccccn3c2C=Nc2ccc(Cl)cc2)cc1	98.1% (inactive)
CC(=Nc1ccccc1)C1=C(O)C(Cc2ccc(O)cc2)NC1=O (stereo not given)	17.6% (inactive)
N=c1c2cc(-c3ccccc3)oc2ncn1/N=C/c1ccc(Br)cc1	68.3% (inactive)
CCCCC1COc2cccc3c2N1C=C/C3=C\C(=O)N(C)c1ccccc1 (stereo not given)	18.8% (inactive)
CN1CCN(CCNc2nc(-c3cccc(NS(=O)(=O)c4cccc5c(N(C)C)cccc45)c3)cs2)CC1	42.9% (inactive)
